Test results as given in PMC4336329 (PLoS ONE, 2015).
Among all 310,000 compounds or so, about 2,200 (0.71%) showed an effect of 50% or more. Effects have a minus sign here. This is one part of a sample in which strong results are shown more often than they occur.

Each molecule was assayed against human ether-à-go-go-related gene (hERG) potassium channel (human, UniProt Q12809) (assay: primary screen, population patch clamp on CHO cells stably expressing hERG; higher = less effect of the substance).
Chain of human ether-à-go-go-related gene (hERG) potassium channel (Q12809 whole entry, looked up): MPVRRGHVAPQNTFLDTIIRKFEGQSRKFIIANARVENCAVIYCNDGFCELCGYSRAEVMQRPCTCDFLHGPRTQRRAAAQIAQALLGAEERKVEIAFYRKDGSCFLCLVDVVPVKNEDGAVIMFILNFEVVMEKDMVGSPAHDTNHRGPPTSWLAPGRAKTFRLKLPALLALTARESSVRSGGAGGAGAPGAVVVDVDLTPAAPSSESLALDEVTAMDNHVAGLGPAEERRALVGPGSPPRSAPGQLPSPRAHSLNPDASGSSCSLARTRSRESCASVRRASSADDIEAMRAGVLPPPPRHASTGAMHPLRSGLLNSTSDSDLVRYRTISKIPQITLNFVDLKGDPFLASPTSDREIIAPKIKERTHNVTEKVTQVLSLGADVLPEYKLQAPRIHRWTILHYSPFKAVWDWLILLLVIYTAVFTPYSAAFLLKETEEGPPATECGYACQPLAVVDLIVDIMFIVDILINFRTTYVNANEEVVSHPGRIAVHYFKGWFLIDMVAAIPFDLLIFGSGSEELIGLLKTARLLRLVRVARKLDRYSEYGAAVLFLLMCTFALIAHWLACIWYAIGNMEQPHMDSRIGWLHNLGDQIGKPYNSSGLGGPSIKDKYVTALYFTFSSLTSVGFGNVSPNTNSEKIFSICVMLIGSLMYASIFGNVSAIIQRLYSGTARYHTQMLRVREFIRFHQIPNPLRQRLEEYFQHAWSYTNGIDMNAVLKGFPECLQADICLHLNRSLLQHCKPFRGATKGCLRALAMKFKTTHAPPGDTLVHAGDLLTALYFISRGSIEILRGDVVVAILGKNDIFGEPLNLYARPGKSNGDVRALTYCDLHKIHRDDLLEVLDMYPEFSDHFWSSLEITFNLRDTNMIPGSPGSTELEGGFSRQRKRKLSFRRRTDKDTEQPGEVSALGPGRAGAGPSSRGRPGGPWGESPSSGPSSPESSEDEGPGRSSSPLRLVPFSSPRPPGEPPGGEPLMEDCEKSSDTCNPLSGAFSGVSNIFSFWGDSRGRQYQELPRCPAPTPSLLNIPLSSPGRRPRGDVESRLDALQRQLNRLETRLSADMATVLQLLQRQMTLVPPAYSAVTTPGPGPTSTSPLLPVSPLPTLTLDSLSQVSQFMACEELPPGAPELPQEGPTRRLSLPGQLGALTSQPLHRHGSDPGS

Compared with `NC(=O)Nc1ccccc1C(=O)NCCc1ccccc1`, `COc1ccc(CCNC(=O)c2cccc3ccccc23)cc1OC` is higher in “hERG current change (%, negative = inhibition) at 1uM” value: 9.22% for the first, 22% for the second.

First: Cn1c(SCc2ccc3c(c2)OCO3)nnc1-c1ccccc1
Second: Cc1cc2nnn(-c3nnc(-c4ccccc4)c4ccccc34)c2cc1C
The “hERG current change (%, negative = inhibition) at 1uM” value of the first is higher: 10.4% for the first, 5.53% for the second.

Compared with `CCCc1[nH]n(-c2ccc(F)cc2)c(=O)c1C=Nc1cccc(F)c1`, `O=C(NCCN1CCN(C(=O)c2ccc(F)cc2)CC1)c1ccc(F)cc1` is lower in “hERG current change (%, negative = inhibition) at 1uM” value: 16.9% for the first, -32% for the second.

Going from `COC(=O)c1[nH]c2ccccc2c1NC(=O)C(C)N1CC(C)OC(C)C1` (stereo not drawn) to `COC(=O)c1[nH]c2ccc(Br)cc2c1NC(=O)C(C)N1CCN(C2CCCCC2)CC1` (stereo not drawn), the “hERG current change (%, negative = inhibition) at 1uM” value falls from 10.2% to -82.6%.

Compared with `COC(=O)c1[nH]c2ccc(Br)cc2c1NC(=O)CN1CCCc2ccccc21`, `Cc1ccccc1OCC(=O)Nc1ccccc1N1CCC(C)CC1` is higher in “hERG current change (%, negative = inhibition) at 1uM” value: 8.7% for the first, 18.9% for the second.

Going from `Cc1scc(-c2n[nH]c(=S)n2C(C)c2ccccc2)c1C` (stereo not drawn) to `CC(C)CNc1c2c(nc3ccccc13)CCC2.Cl`, the “hERG current change (%, negative = inhibition) at 1uM” value falls from 8.59% to -33.5%.

Going from `Cc1ccc(CNC(=O)[C@H](C)NC(=O)C2CCN(C(=O)[C@@H](N)CC(C)C)CC2)cc1` to `Cc1ccc(C(=O)N2CCN(CCNC(=O)C(=O)NC(C)C)CC2)cc1`, the “hERG current change (%, negative = inhibition) at 1uM” value rises from 6.77% to 7.95%.

First: OCCNc1c2c(nc3ccccc13)CCCC2
Second: COCCNc1c2c(nc3ccccc13)CCC2.Cl
The “hERG current change (%, negative = inhibition) at 1uM” value of the first is higher: -15.9% for the first, -41.5% for the second.

Going from `c1ccc(CNc2c3ccccc3nc3ccccc23)cc1` to `Cl.c1ccc(CNc2nc(NCc3ccccc3)c3ccccc3n2)cc1`, the “hERG current change (%, negative = inhibition) at 1uM” value rises from -74.5% to 16.8%.

First: O=C(NCc1ccco1)c1c2c(nc3ccccc13)CCC2
Second: c1coc(CNc2c3c(nc4ccccc24)CCC3)c1
The “hERG current change (%, negative = inhibition) at 1uM” value of the first is higher: 3.32% for the first, -82% for the second.

Compared with `OCCNc1c2ccccc2nc2ccccc12`, `Cl.c1ccc(CNc2c3c(nc4ccccc24)CCC3)cc1` is lower in “hERG current change (%, negative = inhibition) at 1uM” value: -3.35% for the first, -75.8% for the second.

Going from `CCc1ccc(NC(=O)c2cnc3scc(C)n3c2=O)cc1` to `COc1ccc(CCNC(=O)c2cnc3ccccn3c2=O)cc1`, the “hERG current change (%, negative = inhibition) at 1uM” value falls from 4.58% to -1.13%.

Going from `Cc1ccc(NC(=S)NCCc2ccc(Cl)cc2)c(C)c1` to `CC(=O)c1ccc(NC(=S)Nc2cccc(Cl)c2C)cc1`, the “hERG current change (%, negative = inhibition) at 1uM” value falls from 12.4% to 12.3%.

First: COc1ccc(CNC(=O)CCCn2nc(C)c3c(C)n(-c4ccc(C)cc4)nc3c2=O)cc1
Second: COc1ccc(CCNC(=O)c2c(C)nc3ccccn23)cc1
The “hERG current change (%, negative = inhibition) at 1uM” value of the first is higher: 6.87% for the first, 4.94% for the second.

Compared with `O=c1c2ccccc2cnn1Cc1nnc(-c2cccs2)o1`, `COc1ccc(Cc2nnc(NC(=O)Nc3ccccc3F)s2)cc1` is higher in “hERG current change (%, negative = inhibition) at 1uM” value: 13.7% for the first, 15.2% for the second.

First: CCOC(=O)CSc1nc2c(c(=O)[nH]c(=O)n2C)n1CCCc1ccccc1
Second: Cn1cnnc1SCC(=O)OCN1C(=O)c2ccccc2C1=O
The “hERG current change (%, negative = inhibition) at 1uM” value of the first is lower: 1.75% for the first, 7.64% for the second.

First: CCOc1ccc(S(=O)(=O)NCCCN2CCOCC2)cc1
Second: CCOc1ccc(NC(=O)C(=O)NCCN2CCN(S(=O)(=O)c3ccc(C)cc3)CC2)cc1
The “hERG current change (%, negative = inhibition) at 1uM” value of the first is lower: 9.88% for the first, 11.6% for the second.

Compared with `COc1ccc(CCNC(=O)c2cc3c(=O)n4ccccc4nc3n(C3CCCCC3)c2=N)cc1OC`, `COc1ccc(CCNC(=O)c2cc3c(=O)n4ccccc4nc3n(C3CCCCC3)c2=N)cc1` is lower in “hERG current change (%, negative = inhibition) at 1uM” value: -61.9% for the first, -67.6% for the second.

Compared with `COc1ccc(CCNC(=O)c2c(C)nc3ccccn23)cc1OC`, `COc1ccc(CNC(=O)c2cc(COc3c(F)cccc3F)on2)cc1OC` is higher in “hERG current change (%, negative = inhibition) at 1uM” value: -9.75% for the first, 7.12% for the second.

Going from `COc1ccc(CN(C)CC(=O)Nc2cccc(S(=O)(=O)N(C)c3ccccc3)c2)c(OC)c1` to `Cc1ccc(S(=O)(=O)N(C)c2ccc(C(=O)Nc3c(C)n(C)n(-c4ccccc4)c3=O)cc2)cc1`, the “hERG current change (%, negative = inhibition) at 1uM” value rises from -25% to 4.15%.

First: COc1ccc([N+](=O)[O-])c(OC)c1C(=O)NC(=O)Nc1c(F)c(F)c(F)c(F)c1F
Second: COc1cc(OC)cc(C(=O)NC(=S)Nc2nnn(C)n2)c1
The “hERG current change (%, negative = inhibition) at 1uM” value of the first is lower: 4.71% for the first, 13% for the second.

Compared with `O=C(NCCN1CCN(C(=O)c2cccc(Br)c2)CC1)C(=O)NCc1ccccc1`, `O=C(NCCN1CCN(C(=O)c2ccc(F)cc2)CC1)C(=O)NCc1ccccc1` is lower in “hERG current change (%, negative = inhibition) at 1uM” value: -11.2% for the first, -75.1% for the second.

Going from `CC(C)(C)c1ccc(C(=O)N2CCN(CCNC(=O)C(=O)NCc3ccccc3)CC2)cc1` to `O=C(NCCN1CCN(C(=O)c2ccc([N+](=O)[O-])cc2)CC1)C(=O)NCc1ccccc1`, the “hERG current change (%, negative = inhibition) at 1uM” value falls from -8.22% to -85.9%.

Going from `COc1ccc(NC(=O)C(=O)NCCN2CCN(C(=O)c3ccc(C)cc3)CC2)cc1` to `CCOc1ccc(NC(=O)C(=O)NCCN2CCN(C(=O)c3ccc(C)cc3)CC2)cc1`, the “hERG current change (%, negative = inhibition) at 1uM” value falls from -28.6% to -65.5%.

Compared with `O=C(NCCN1CCN(C(=O)c2ccc(Br)cc2)CC1)c1ccc(Br)cc1`, `O=C(NCCN1CCN(C(=O)c2ccc([N+](=O)[O-])cc2)CC1)C(=O)Nc1ccc(F)cc1` is lower in “hERG current change (%, negative = inhibition) at 1uM” value: -63.5% for the first, -84.3% for the second.

First: O=C(NCCN1CCN(C(=O)c2cccc([N+](=O)[O-])c2)CC1)C(=O)NCc1ccc(Cl)cc1
Second: CCCCc1ccc(NC(=O)C(=O)NCCN2CCN(C(=O)c3ccc([N+](=O)[O-])cc3)CC2)cc1
The “hERG current change (%, negative = inhibition) at 1uM” value of the first is higher: 0.645% for the first, 0.387% for the second.

Going from `O=C(NCCN1CCN(c2ccc([N+](=O)[O-])cc2)CC1)NCc1ccccc1` to `CC(NC(=O)C(=O)NCCN1CCN(C(=O)c2ccc([N+](=O)[O-])cc2)CC1)c1ccccc1` (stereo not drawn), the “hERG current change (%, negative = inhibition) at 1uM” value falls from -20.2% to -67.8%.

First: Cl.O=C(NCCN1CCCC1)c1ccc(Br)cc1
Second: Cc1ccc(C(=O)NCC(=O)N2CCCCCCC2)cc1
The “hERG current change (%, negative = inhibition) at 1uM” value of the first is lower: 3.38% for the first, 20.7% for the second.

Going from `CCOC(=O)c1c(NC(=O)C2C3C=CC(C3)C2C(=O)O)sc2c1CC(C)(C)OC2` (stereo not drawn) to `CCOC(=O)c1csc(NC(C)=O)n1`, the “hERG current change (%, negative = inhibition) at 1uM” value rises from 2.99% to 7.33%.

Compared with `CCOC(=O)CC1(NC(=O)c2cc(COc3cccc(OC)c3)on2)CCCCC1`, `CCNC(=O)NC(=O)COC(=O)CNC(=O)COc1ccccc1` is higher in “hERG current change (%, negative = inhibition) at 1uM” value: 10.3% for the first, 14.5% for the second.

Compared with `CN1CCN(S(=O)(=O)c2cccc(C(=O)Oc3cccc(C#N)c3)c2)CC1`, `CN1CCC(=O)N([C@H](CSc2ccc(Br)cc2)c2ccccc2)CC1` is lower in “hERG current change (%, negative = inhibition) at 1uM” value: 11.8% for the first, -89.8% for the second.

First: CC12CC3CC(C)(C1)CC(C(=O)NNC(=O)c1ccncc1)(C3)C2
Second: CNC(=O)C(=O)NCCN1CCN(C(=O)c2ccc([N+](=O)[O-])cc2)CC1
The “hERG current change (%, negative = inhibition) at 1uM” value of the first is lower: -7.13% for the first, 9.09% for the second.

First: CC(NC(=O)C(=O)NCCN1CCN(C(=O)c2ccccc2Br)CC1)c1ccccc1 (stereo not drawn)
Second: CCCN1CCC(=O)N([C@H](CSc2ccccc2)c2ccccc2)CC1
The “hERG current change (%, negative = inhibition) at 1uM” value of the first is higher: 9.08% for the first, -82.2% for the second.

First: O=C(Nc1ccc(F)cc1)N1CCCC(c2nc3c(nnn3Cc3ccccc3Cl)c(=O)[nH]2)C1 (stereo not drawn)
Second: CC(=O)Nc1ccc(SC[C@H](CC(C)C)N2CCN(CCc3ccccc3)CCC2=O)cc1
The “hERG current change (%, negative = inhibition) at 1uM” value of the first is higher: 13.4% for the first, -26.2% for the second.

First: CC(=O)Nc1ccc(SC[C@H](Cc2ccccc2)N2CCN(CCc3ccccc3)CCC2=O)cc1
Second: Cc1ccc(SC[C@H](Cc2ccccc2)N2CCN(CCc3ccccc3)CCC2=O)cc1
The “hERG current change (%, negative = inhibition) at 1uM” value of the first is lower: 4.37% for the first, 8.27% for the second.

Going from `CCCN1CCC(=O)N([C@H](CSc2ccc(OC)cc2)CC(C)C)CC1` to `CCCN1CCC(=O)N([C@H](CSc2ccccc2)CC(C)C)CC1`, the “hERG current change (%, negative = inhibition) at 1uM” value rises from -42.3% to -31.8%.

First: CCCN1CCC(=O)N([C@H](CSc2ccc(OC)cc2)c2ccccc2)CC1
Second: CCCN1CCC(=O)N([C@H](CSc2ccc(C)cc2)c2ccccc2)CC1
The “hERG current change (%, negative = inhibition) at 1uM” value of the first is lower: -81.7% for the first, -76.3% for the second.

Compared with `CCCN1CCC(=O)N([C@H](CSc2ccc(OC)cc2)Cc2ccccc2)CC1`, `CCCN1CCC(=O)N([C@H](CSc2ccc(Br)cc2)c2ccccc2)CC1` is higher in “hERG current change (%, negative = inhibition) at 1uM” value: -36.3% for the first, -17.5% for the second.

Compared with `CN1CCC(=O)N([C@H](CSc2ccccc2)c2ccccc2)CC1`, `O=C1CCN(Cc2ccccc2)CCN1[C@H](CSc1ccccc1)c1ccccc1` is higher in “hERG current change (%, negative = inhibition) at 1uM” value: -46.4% for the first, 2.25% for the second.

Going from `CC(=O)Nc1ccc(SC[C@H](c2ccccc2)N2CCN(CCc3ccccc3)CCC2=O)cc1` to `Cc1ccc(SC[C@H](c2ccccc2)N2CCN(CCc3ccccc3)CCC2=O)cc1`, the “hERG current change (%, negative = inhibition) at 1uM” value rises from -56% to -10.2%.

First: CC(C)CN1CCC(=O)N([C@H](CSc2ccc(Br)cc2)c2ccccc2)CC1
Second: O=C1CCN(CCc2ccccc2)CCN1[C@H](CSc1ccc(Br)cc1)c1ccccc1
The “hERG current change (%, negative = inhibition) at 1uM” value of the first is lower: -21.5% for the first, -18.8% for the second.

Going from `Cc1ccc(NC(=O)/C(C#N)=C/c2ccsc2)c(C)c1` to `O=C(/C(=N\O)n1cncn1)c1ccc(Cl)cc1Cl`, the “hERG current change (%, negative = inhibition) at 1uM” value falls from 15.6% to 15.2%.

Going from `O=C(NNS(=O)(=O)c1ccc(F)cc1)C1CC(c2cccnc2)=NO1` (stereo not drawn) to `O=C1CCN(CCc2ccccc2)CCN1[C@H](CSc1ccccc1)c1ccccc1`, the “hERG current change (%, negative = inhibition) at 1uM” value falls from 14.8% to -72.2%.

In the case of `O=C1CCCC(O)=C1C1NCCc2ccccc21` (stereo not drawn), the “hERG current change (%, negative = inhibition) at 1uM” value is reported as 9.52%.
